Screening results deposited in PubChem BioAssay by National Center for Advancing Translational Sciences (NCATS).
Sm TGR block: qHTS Assay for the Inhibitors of Schistosoma Mansoni Peroxiredoxins; Schistosoma mansoni thioredoxin glutathione reductase (TGR), Q962Y6; 360,000 compounds, 3% hits; purified TGR, DTNB reduction, TNB absorbance 405 nm; Potency, µM (highest dose often 114 µM), without a hit: at the top dose activity change, negative = inhibition, hits mostly inhibitors; note: % is set by controls: 0 for no effect and ±100 for the full control effect; nearly all actives have a fitted effect of over 60% in size
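Kinetic colorimetric format: TGR-catalysed, NADPH-driven DTNB reduction monitored via TNB absorbance. Enzyme dispensed at 20 nM; compound exposure 15 min at room temperature before reaction start.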
Tb PYK inh: qHTS of Trypanosoma Brucei Inhibitors; AID 624173, 2012; pyruvate kinase (Trypanosoma brucei), Q57TT1; 410,000 compounds, 0.12% hits; Potency, µM (top dose mostly 76.8 µM), without a hit: at the top dose activity, negative = inhibition, actives largely listed as inhibitors; TbPYK enzyme, Kinase-Glo Plus ATP luminescence, 45 min; note: % is set by controls: 0 for no effect and ±100 for the full control effect; nearly all actives have a fitted effect of over 50% in size
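TbPYK + substrate in 50 mM TEA pH 7.2, 100 mM KCl, 10 mM MgCl2, 0.05% BSA, 0.01% Tween-20; cpd pinned; ADP 130 uM final; 45 min RT; Kinase-Glo Plus 10 min; luminescence endpoint.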
RE007 growth inh: qHTS Assay for Inhibitors of the HIV-1 protein Vpr. S. pombe RE007 Vpr strain, BacTiter-Glo ATP luminescence, 24 h. Potency, µM (titrated, usually from 92.2 µM), inactives show top-dose activity change, negative = less growth, hits mostly inhibitors. 360,000 compounds, 0.21% hits. AID 651644, 2012; active = well fitted falling curve with a large enough effect; inconclusive = small, poorly fitted or top-dose-only effect; inactive = no such curve, though single readings can be large or run the other way; note: % is set by controls: 0 for no effect and ±100 for the full control effect; nearly all actives have a fitted effect of over 50% in size
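Fission yeast strain RE007, carrying one chromosomally integrated HIV-1 vpr copy, was seeded at OD 0.01 in PMG+AL medium with 23 nL pinned compound. After 24 h at 30 °C and 99% humidity, viability was read by BacTiter-Glo luminescence.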
AmpC inh no detg: qHTS Inhibitors of AmpC Beta-Lactamase (assay without detergent); P00811; AmpC nitrocefin hydrolysis, absorbance 480 nm, 0.0001% Triton; Potency, µM (highest dose often 57.1 µM), inactives show top-dose activity change, negative = inhibition, most hits filed as inhibitors; 330,000 compounds, 0.52% hits;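 note: plate controls were no compound for no effect and no enzyme for full effect; nearly all actives have a fitted effect of over 20% in size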
Target sequence (P00811 whole entry, looked up): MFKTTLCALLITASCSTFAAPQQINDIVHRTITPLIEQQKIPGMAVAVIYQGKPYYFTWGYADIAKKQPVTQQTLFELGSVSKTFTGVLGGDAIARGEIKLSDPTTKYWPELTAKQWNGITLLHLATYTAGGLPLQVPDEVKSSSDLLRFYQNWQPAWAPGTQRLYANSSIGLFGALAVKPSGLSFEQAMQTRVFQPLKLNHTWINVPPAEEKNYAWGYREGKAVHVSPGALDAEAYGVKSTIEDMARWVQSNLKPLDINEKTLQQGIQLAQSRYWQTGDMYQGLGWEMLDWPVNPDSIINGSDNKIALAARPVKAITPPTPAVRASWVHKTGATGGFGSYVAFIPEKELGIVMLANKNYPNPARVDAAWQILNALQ
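20 mM phosphate pH 7.0 + 0.01% (detergent screen) or 0.0001% Triton X-100; 5.3 nM AmpC reagent; cpd preinc 15 min RT; nitrocefin (800 uM stock) to start; A480 q20 s × 4 min; Activity was normalised to no-enzyme and no-compound control wells.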
SARS PLP yeast: qHTS of Yeast-based Assay for SARS-CoV PLP; S. cerevisiae expressing SARS-CoV PLpro, growth rescue; Potency, µM (top dose mostly 32.9 µM), for inactives: at the highest dose activity, positive = growth rescue, actives largely listed as activators; 330,000 compounds, 0.19% hits; AID 485353, 2010; calls by dose curve; note: 0% is about no effect; nearly all actives have a fitted effect of over 55% in size
AmpC detergent: qHTS Inhibitors of AmpC Beta-Lactamase (assay with detergent) | AmpC hydrolysis of nitrocefin, absorbance 480 nm, 0.01% Triton | 370,000 compounds, 0.041% hits | Potency, µM (highest dose often 114 µM), for inactives: top-dose activity change, negative = inhibition, most hits filed as inhibitors | P00811;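 note: 0% = no-compound wells and -100% = no-enzyme wells; nearly all actives have a fitted effect of over 25% in size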
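20 mM phosphate pH 7.0 + 0.01% (detergent screen) or 0.0001% Triton X-100; 5.3 nM AmpC reagent; cpd preinc 15 min RT; nitrocefin (800 uM stock) to start; A480 q20 s × 4 min; Activity was normalised to no-enzyme and no-compound control wells.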
Active calls of the source: *; ? = inconclusive; / = no result shown; ! = repeats disagree; [ ] = dose if it differs, or a comment. Most compounds without a hit are left out; they make up all but 3.3% or so of the library. Unless noted, calls come from the whole dose curve; as a rule, active = well fitted curve in the direction sought with a large enough effect; inconclusive = small, poorly fitted or top-dose-only effect, or another doubt; inactive = no such curve, though single readings can be large; an effect the other way counts as inactive or inconclusive. Potency is the fitted concentration of half-maximal effect.

SMILES	Sm TGR block	Tb PYK inh	RE007 growth inh	AmpC inh no detg	SARS PLP yeast	AmpC detergent
O=C(CN1CCN(C(=O)c2ccco2)CC1)N1CCc2[nH]c3ccccc3c2C1	20µM*	2%	-12%	9%	0%	7%
O=S(=O)(NCc1ccco1)c1ccc2ccccc2c1	-7%	-4%	-2%	-24%	-5%	-6%
Cc1cc(=O)[nH]c(NN=Cc2c(Cl)cccc2Cl)n1	/	4%	-2%	/	/	/
COCCn1c(SCC(=O)NCc2ccco2)nnc1C(C)C	45µM*	0%	11%	-5%	-35%	1%
COCCCNC(=O)c1sc2nc(C)c(C(=O)Nc3ccc(C)cc3C)c(-c3ccc(Cl)cc3)c2c1N	-5%	0%	/	/	/	-5%
Cc1cc(O)c(C(c2cccc(F)c2)N2CCN(c3ccccc3)CC2)c(=O)n1Cc1ccco1 (stereo not given)	3.2µM*	-1%	/	/	/	2%
FC(F)(F)c1cccc(N2CCN(C(=S)NC3CCCC3)CC2)c1	-9%	-2%	-25%	0.25µM*	-12%	5%
C#CCNC(=O)C1=C[C@@H](c2ccccc2)C[C@@H](OCc2ccc(CO)cc2)O1	45µM*	1%	0%	2%	-1%	-1%
CCOc1cc2c3c(c1)C1(Nc4ccccc4S1)C(=O)N3C(C)(C)CC2C (stereo not given)	-8%	1%	6%	-25%	-22%	-5%
CCOc1ccc(NC(=O)c2c(NCc3cc(OC)c(OC)cc3OC)sc3c2CCCC3)cc1	-27%	-18%	/	/	/	-7%
CCOc1ccc(C[C@H]2NC(=O)CCSSC[C@@H](C(=O)N3CCC[C@H]3C(=O)N[C@@H](CCCN)C(=O)NCC(N)=O)NC(=O)[C@H](CC(N)=O)NC(=O)[C@H]([C@@H](C)O)NC(=O)[C@H]([C@@H](C)CC)NC2=O)cc1	/	0%	/	/	/	/
COc1ccc(Br)cc1CNc1ccc(O)cc1	28µM*	1%	?	28µM*	-9%	?
CCCS(=O)(=O)N1CC(=O)N(c2ccc(C)c(Cl)c2)C(C)(C(=O)NC2CCCCCC2)C1 (stereo not given)	3%	-14%[15.4 µM]	/	/	/	13%
Cc1ccc(NCc2cc3cc4c(cc3n(CC(=O)Nc3ccc(C)cc3)c2=O)OCCO4)cc1	45µM*	6%	/	/	/	10%
CC1=C[C@@H]2c3cccc4[nH]cc(c34)C[C@H]2N(C)C1	2.2µM*	-1%	3%	-17%	-4%	?
COc1ccc(C2=C(C)C(=O)N(Cc3ccc(C(=O)Nc4cc(C)ccc4C)cc3)S2(=O)=O)cc1	-16%	1%	/	/	/	1%
CCN(CC)CCN1C(=O)C(O)=C(C(=O)c2ccc(C)o2)C1c1ccccn1 (stereo not given)	/	-5%	-3%	/	/	/
O=C(NC1CC1)C1CCN(C2CCN(C(=O)c3c(F)cccc3Cl)CC2)CC1	-36%	-18%	-11%	55%	-2%	4%
CCCc1cc(C(=O)Nc2ccc(C(C)=O)cc2)no1	2%	1%	-20%	45µM*	-2%	-4%
CCCCCC[C@@H](CCC)C(=O)O	/	0%	/	/	/	/
CCc1nn(CC(=O)N(C)Cc2ccccc2)c(=O)c2cc3sccc3n12	-1%	1%	/	/	/	12%
CCCCCC(=O)N/N=C/c1ccc([N+](=O)[O-])o1	40µM*	4%	-22%	-18%	-1%	-3%
CC(C)c1onc(C(=O)NC(C)c2ccccc2)c1[N+](=O)[O-] (stereo not given)	40µM*	1%	12%	-12%	?	5%
COc1cccc2c1cc1c(=O)n(CC(=O)O)nc(C)n12	0%	-2%	/	/	/	12%
O=S(=O)(c1ccccc1)N1CCN(Cc2c(O)ccc3ccccc23)CC1	/	6%	-15%	-18%	-2%	/
SMILES	Sm TGR block	Tb PYK inh	RE007 growth inh	AmpC inh no detg	SARS PLP yeast	AmpC detergent
Cc1cccc(NCCC(=O)c2ccc([N+](=O)[O-])cc2)c1C	/	6%	35µM*	-21%	-7%	9%
O=C1c2ccccc2C(=O)N1CC#CCN1CCN(C(c2ccccc2)c2ccccc2)CC1	50µM*	-9%	-3%	63%	-18%	6%
CC(=O)OCCNc1cc(Sc2nc3ccccc3[nH]2)c2nonc2c1[N+](=O)[O-]	0.32µM*	-3%	-27%	-12%	-15%	-7%
CS(=O)(=O)Nc1ccc(C(=O)NCCSCc2ccco2)cc1	?	0%	0%	?	0%	-4%
CCc1ccc(NC(=O)Cn2nnc(C(=O)Nc3cc(C)ccc3OC)c2N)cc1	14%	-12%	/	/	/	5%
CCC1=C(c2ccc(C)cc2)S(=O)(=O)N=C1N1CCC(C(=O)NCCc2ccc(Cl)cc2)CC1	-4%	-1%	/	/	/	28%
O=C(c1cc(-c2ccc(F)cc2)nc2ccccc12)N1CCC1	/	0%	2%	5%	-5%	/
COc1cc2c(cc1OC)C1O[C@](CCCCN3C(=O)c4ccccc4C3=O)(C2)OC2=C1C(=O)CCC2	?	/	/	88%[11.4 µM]	-5%[6.58 µM]	?
C#Cc1ccc([C@@H]2C=C(C(=O)N3CCOCC3)O[C@H](OCCCCO)C2)cc1	?	-4%	-9%	75%	-1%	-1%
CC(=O)c1ccc(N2Cc3ccccc3/C2=N\C(=O)Nc2ccccc2)cc1	-4%	-5%	-5%	25%	21%	-12%
CCn1c(SCc2cccc(C(F)(F)F)c2)nnc1-c1ccco1	28µM*	-20%	20%	5%	16%	-1%
CC(=O)N(C)C1=C(O)c2ccccc2C(=O)C1=O	4%	-4%	2%	-7%	-1%	-2%
COc1ccccc1Nc1nnc(SCC(=O)Nc2nc(-c3ccc(F)cc3)cs2)s1	-8%	-10%	-6%	16µM*	0%	0%
Oc1c(Cl)cc(Cl)cc1/C=N/c1nccs1	6.3µM*	-15%	-20%	-55%	-36%	-11%
CC1CCc2nn(CC(=O)N3CCCCCC3)cc2C1 (stereo not given)	7%	-3%	8%	0.56µM*	-8%	-3%
COc1ccc(NC(=O)c2c(NCc3cccs3)sc3c2CCCCC3)cc1	18µM*	?	/	/	/	-1%
CCOc1ccc(-c2cc3nc(C4CCN(C(=O)OC(C)(C)C)CC4)c(C(=O)Nc4ccc(C)cc4C)cn3n2)cc1	0%	-17%	/	/	/	-1%
CC(C)(C)C1=CC(=O)C(=O)C(C(C)(C)C)=C1	20µM*	8.9µM*	13%	-12%	-67%	-14%
